In the supplement of paper PMC6555819:

What was measured:
Assay in all cases: PBM binding z-score (relative to random genomic background probes); higher = stronger binding; sequences stand for … in GC…GCGATTGACAGCGTAGAATGAAGG
[1] = system: FXR:RXRa (NR concentration 270 nM, RXRa partner concentration 90 nM)
Outline: (§1)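 Binding buffer was PBS pH 7.4 with 2% milk, 0.02% Triton X-100, 1 mM DTT, 0.2 mg/mL BSA and 0.4 mg/ml salmon testes DNA. In it, ligand-free nuclear receptor dimers were incubated 1 h on custom Agilent 4×180K protein-binding microarrays carrying double-stranded probes. Antibodies against each partner (one per run) detected binding, and z-scores were calculated against random background probes after regression normalization of scanned fluorescence.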

[2] = system: LXRa:RXRa (NR concentration 270 nM, RXRa partner concentration 90 nM)
Outline: as §1

[3] = system: LXRa homodimer (NR concentration 270 nM)
Outline: as §1

[4] = system: LXRb:RXRa (NR concentration 270 nM, RXRa partner concentration 90 nM)
Outline: as §1

[5] = system: LXRb homodimer (NR concentration 270 nM)
Outline: as §1

[6] = system: PPARa:RXRa (NR concentration 270 nM, RXRa partner concentration 90 nM)
Outline: as §1

[7] = system: PPARg:RXRa (NR concentration 180 nM, RXRa partner concentration 90 nM)
Outline: as §1

[8] = system: PPARg:RXRa 270nM:90nM, anti-RXR (NR concentration 270 nM, RXRa partner concentration 90 nM)
Outline: as §1

[9] = system: PPARg:RXRa 30nM:10nM, anti-RXR (NR concentration 30 nM, RXRa partner concentration 10 nM)
Outline: as §1

[10] = system: PPARg:RXRa 90nM:30nM, anti-RXR (NR concentration 90 nM, RXRa partner concentration 30 nM)
Outline: as §1

Sequence	PBM binding z-score [1]	PBM binding z-score [2]	PBM binding z-score [3]	PBM binding z-score [4]	PBM binding z-score [5]	PBM binding z-score [6]	PBM binding z-score [7]	PBM binding z-score [8]	PBM binding z-score [9]	PBM binding z-score [10]
AGTCAAAGTTCATCCAGGTAACGTAAGATATGCT	6.4	6.22	5.22	3.62	1.6	4.82	6.19	6.44	3.61	5.54
TCTGATAGGTCAGTTGGTCAGCTAACGAGCTGCC	2.27	2.12	0.378	1.59	0.846	2.67	1.19	2.4	2.52	2.3
ACTATTAGTCGAGACGAGGGCAACCGATAGGTTG	-0.123	-0.246	-0.369	-0.122	-0.111	0.186	0.668	0.119	0.0913	0.381
AGTCAAAGTCCATCTAGGTAACGTAAGATATGCT	0.0265	-0.375	0.0157	-0.0801	-0.0793	0.13	0.685	0.325	0.277	0.00564
ATATGTAGGTTACATCTGGGTCATTCAGGCTATG	1.65	3.57	1.05	2.18	0.621	4.01	5.41	4.89	2.26	3.88
CATACAGGGTCAGCTAGGCTAGAGTAGGGACGGC	4.44	2.68	-0.0896	2.06	-0.0361	4.12	3.06	2.93	0.539	2.03
CAAACTAGGTCACCGCAAGGTCAAAGTCCGCATG	6.27	5.91	5.31	5.42	1.37	6.06	9.19	7.84	5.73	7.81
GCATATAGGTATTACAAGGTGAAAGTCCGATTGT	0.758	0.25	0.246	0.0719	-0.375	1.38	0.78	0.981	0.434	0.722
CAAACTAGGTCACAGAGGTCAAAGCCCGTGCGTA	7.26	6.74	6.92	5.93	1.72	6.63	10.4	8.24	7	8.42
AGTCACAGTTCATCTAGGTAACGTAAGATATGCT	2.21	2.57	1.29	1.54	0.388	2.11	1.85	1.88	0.525	1.04
CGTCCAAGGTCAATGCTAGGTCAGTGTAAGCATT	6.38	5.59	2.58	4.11	0.681	5	3.55	4.67	1.23	2.97
GCTGTTAGTTGAAAGGGCAACCGAATGATTCTCG	0.495	0.93	-0.0723	0.717	0.0485	2.12	1.42	2.9	0.9	2.33
CGTCCAAGGTCAAGGTCAGTTAAAGAGACTCGAA	7.98	6.08	1.79	4.95	1.26	6.11	6.45	6.18	2.97	5.03
CGAACTAGGTCATCCAGGACATTGAATACATTGA	4.43	2.87	1.02	2.52	0.159	5.11	7.97	6.57	4.02	5.68
TCGAGTTGGTTACCAATGGGGCATTCAGCTTTCT	-0.51	-0.505	-1.1	-0.17	-0.988	-0.0256	-0.676	0.352	0.536	0.652
TCTATTACTTGAAGGGCAACCGACGAGTCCGTTT	0.851	1.02	0.425	1.19	0.925	1.48	0.388	2.11	3.96	3.26
TCCAGTAGGTTAGTCGGGGCATTCAGCCAACATA	0.407	0.471	0.422	0.794	-0.477	1.38	0.45	2.08	2.7	2.41
ATCGAAAGGTCGCGGTGAGTATAGAGAAAGGGAA	6	4.14	0.362	3.7	0.371	5.23	4.84	4.74	1.65	3.31
CGTCCAAGGTCAGACAGGTCAGTGAATGCCGAGT	5.43	4.15	1.39	3.43	0.134	4.25	2.72	3.38	0.54	1.85
TCGAGTAGGTTAGGGGCATTCTGAATGGCGTCGA	0.16	0.0463	-0.301	0.694	-0.421	1.08	0.543	2.02	1.09	1.41
CGTCCATGGTCAAGGTCAGTGAAAGAGACTCGAA	1.92	1.67	0.03	1.6	-0.273	2.38	1.13	1.68	0.0317	0.977
CCTATTTGTTGACCATAAGGGCAACCGAAGCTCG	0.863	0.511	0.84	0.696	1.12	0.847	0.437	0.529	0.245	0.342
ATTCAAAGTTCACTAGGTAACGTAAGATTCAGCT	4.73	5.45	4.42	3.08	1.71	4.44	5.64	5.28	2.03	4.25
